# Results as given in PubChem BioAssay (Tox21).
# Records with an inconclusive call do not appear. Where a call stands in place of a potency, no number is given. Values without a mark were called inactive. Active and inactive are the calls of the source. The call rests on the fitted dose curve.
# Target: Beta-2 adrenergic receptor (Homo sapiens) (UniProt P07550)
# Experiment: Adrenergic beta2 receptor (ADRB2) small molecule agonists, cell-based qHTS assay (AID 1963593);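 further: CHO cells stably overexpressing human ADRB2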
# Method in brief: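 CHO cells stably over-expressing ADRB2 were plated overnight at 37C, then dosed with compounds plus a stimulation mix containing 100uM IBMX and 25uM Ro-20-1724 for 0.5hr at room temperature. cAMP was measured by HTRF competition, 1hr.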
# Chain of Beta-2 adrenergic receptor (Homo sapiens) (P07550 whole entry, looked up): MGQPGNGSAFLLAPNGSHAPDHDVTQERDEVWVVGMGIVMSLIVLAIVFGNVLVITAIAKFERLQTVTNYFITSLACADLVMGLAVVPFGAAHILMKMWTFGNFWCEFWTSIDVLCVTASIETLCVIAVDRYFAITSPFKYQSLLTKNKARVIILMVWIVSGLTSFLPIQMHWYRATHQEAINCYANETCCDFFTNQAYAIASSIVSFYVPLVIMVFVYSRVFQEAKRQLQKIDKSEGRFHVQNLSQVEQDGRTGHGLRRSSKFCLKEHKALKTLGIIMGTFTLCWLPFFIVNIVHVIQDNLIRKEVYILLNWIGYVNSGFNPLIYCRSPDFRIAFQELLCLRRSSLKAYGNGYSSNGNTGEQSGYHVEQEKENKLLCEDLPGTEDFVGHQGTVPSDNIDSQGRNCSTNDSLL
SMILES,Potency,activation
CNC(=O)O/N=C(\C)C(C)S(C)(=O)=O (stereo not drawn),inactive,–
C1CCC(C2CCCCC2)CC1,inactive,–
CCCCCCCCCCCCN(C)C,inactive,–
O=C(O)c1c(Cl)ccc2cc(Cl)cnc12,inactive,–
CCOP(=S)(OCC)Oc1cc(C)nc(N(CC)CC)n1,inactive,–
CCOP(=S)(OCC)SCSP(=S)(OCC)OCC,inactive,–
NCCc1cc(O)c(O)cc1O,inactive,–
CCS(=O)(=O)CCSP(=O)(OC)OC,inactive,–
CCCCc1ccccc1,inactive,–
O=C(NC(O)C(Cl)(Cl)Cl)NC(O)C(Cl)(Cl)Cl (stereo not drawn),inactive,–
CCOP(=S)(S)OCC,inactive,–
CCC(C)(C)O,inactive,–
CC(=O)NC1CCSC1=O (stereo not drawn),inactive,–
CNC(=O)Oc1cccc(N=CN(C)C)c1,inactive,–
CCCCC(CC)COP(=O)(Oc1ccccc1)Oc1ccccc1 (stereo not drawn),inactive,–
N#CCCSCCC#N,inactive,–
NCC(CC(=O)O)c1ccc(Cl)cc1 (stereo not drawn),–,10.6% [at 0.349 µM]
CCOC(=O)c1cn2nc(OP(=S)(OCC)OCC)cc2nc1C,inactive,–
C[C@@H](N)[C@@H](O)c1ccccc1,inactive,–

SMILES,Potency,activation
C=CC(=O)N(C)C,inactive,–
CCCN(CCC)c1c([N+](=O)[O-])cc(S(C)(=O)=O)cc1[N+](=O)[O-],inactive,–
CC(O)C#N (stereo not drawn),inactive,–
CC(C)(C)C(=O)C(Oc1ccc(Cl)cc1)n1cncn1 (stereo not drawn),inactive,–
ClSC(Cl)(Cl)Cl,inactive,–
C1CCNCC1,inactive,–
CC(Cc1ccccc1)NCCn1cnc2c1c(=O)n(C)c(=O)n2C (stereo not drawn),inactive,–
Oc1cccc(-c2ccccc2)c1,inactive,–
ClC(Cl)Br,inactive,–
O=C(O)C(F)(F)C(F)(F)C(F)(F)C(F)(F)C(F)(F)F,inactive,–
O=C(Cl)c1ccc(Cl)cc1,inactive,–
O=C(O)CC(Cl)C(=O)O (stereo not drawn),inactive,–
O=C(NC(=O)c1c(F)cccc1F)Nc1ccc(OC(F)(F)C(F)OC(F)(F)F)c(Cl)c1 (stereo not drawn),inactive,–
NNC(N)=O,inactive,–
COc1cccc([C@@]2(O)CCCC[C@@H]2CN(C)C)c1,inactive,–
c1csc(-c2ccc(-c3cccs3)s2)c1,inactive,–
O=C(NC(=O)c1c(F)cccc1F)Nc1cc(Cl)c(Oc2ncc(C(F)(F)F)cc2Cl)c(Cl)c1,inactive,–
CNC(C)Cc1ccccc1OC (stereo not drawn),inactive,–
CSCCCN=C=S,inactive,–
